Source: PubChem
mTORC1 inh – inhibitors of mTORC1 signaling in Tsc2-/- p53-/- MEF cells | Tsc2-/- p53-/- MEF, phospho-rpS6 immunofluorescence/PI, 24 h | Potency, µM (doses to about 38.3 µM), for the others: at the highest dose activity change, negative = inhibition, most hits filed as inhibitors | 44,000 tested, 0.78% active | AID 493208;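 further: plate controls were DMSO for no effect and rapamycin for full effect; nearly all actives have a fitted effect of over 50% in size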
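Plate MEFs (Tsc2-/-, p53-/-, empty vector) in DMEM/10% FBS; after 24 h add compound, incubate 24 h at 37 degree Celsius; fix in PFA/TX-100, block, stain phospho-rpS6 and 10 uM PI; scan at 488 nm; report % positive cells.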
PMP22 txn prim – modulators of PMP22 gene transcription in S16 Schwann cells; Potency, µM (top dose mostly 57.5 µM), without a hit: at the highest dose activity change, negative = inhibition, most hits filed as inhibitors; S16 Pmp22-F2sN Schwann cells, FLuc/NLuc coincidence luminescence, 24 h; AID 1508649; 43,000 tested, 2% active; active means clear falling dose curves in both reporters; inconclusive means both reporters move, but less clearly or upward; inactive means either reporter flat; the % is the NLuc reporter signal
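S16 Schwann cells carrying FLuc/NLuc coincidence reporter in the Pmp22 3' UTR treated with compound 24 h at 37C; FLuc then NLuc luminescence read sequentially by dual-luciferase reagents.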
S16 F2sN tox – toxic to S16 Pmp22-F2sN Schwann cells; S16 Pmp22-F2sN Schwann cells viability, CellTiter-Glo, 24 h; Potency, µM (doses to about 57.5 µM), without a hit: top-dose activity change, negative = cytotoxicity, actives largely listed as cytotoxic; 43,000 tested, 0.48% active; further: nearly all actives have a fitted effect of over 65% in size
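S16 Pmp22-F2sN Schwann cells (500-1,000/well) in phenol-red-free DMEM with 10% FBS received 23 nL compound by pin tool for 24 h at 37 °C. Viability was then read as CellTiter-Glo luminescence after 15 min at room temperature.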
p53null 32C kill – kills p53 null cells at the permissive temperature; Potency, µM (doses to about 46.1 µM), inactives show top-dose activity change, negative = cytotoxicity, most hits filed as cytotoxic; H1299-neo p53 null cells, ATP luminescence, 24 h, 32C; AID 903; 55,000 tested, 0.62% active;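 further: 0% = DMSO only and -100% = full killing by 100 µM tamoxifen; nearly all actives have a fitted effect of over 55% in size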
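Cells lacking p53 (H1299-neo) are plated at 600 per well and allowed to settle overnight at 37C. Test compounds (up to 46 uM) are added and held 24 hours at 32C, then ATP is quantified by luminescence.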
p53null 39C tox – p53 null cell cytotoxicity, nonpermissive temperature. 55,000 tested, 0.97% active. H1299 p53-null (neo) cells, 39C, ATPlite viability, 24 h. Potency, µM (doses to about 46.1 µM), without a hit: top-dose activity, negative = cell killing, usual class: cytotoxic;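 further: 0% = DMSO only and -100% = full killing by 100 µM tamoxifen; nearly all actives have a fitted effect of over 50% in size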
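Cells seeded at 600/well, 37C overnight. Compound added (up to 46 uM), plates shifted to 39C for 24 hr. ATPlite added, luminescence read after 20 min at room temperature.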
The depositor's hits bear a star; ? = inconclusive; nt = no result shown. A selection: hits, their analogues and other compounds. The true share with any hit is near 3.2%. Unless noted, the call rests on the fitted dose curve; in most records, active means well fitted curve in the direction sought with a large enough effect; inconclusive means small, poorly fitted or top-dose-only effect, or another doubt; inactive means no such curve, though single readings can be large; an effect the other way counts as inactive or inconclusive. Unless noted, on the % scale 0 is the no-effect control and ±100 the full control effect; potency means the concentration at half of the fitted maximal effect.

SMILES	mTORC1 inh	PMP22 txn prim	S16 F2sN tox	p53null 32C kill	p53null 39C tox
Cc1ccc(OCC(O)Cn2c(=N)n(CCN3CCCCC3)c3ccccc32)cc1 (configuration not stated)	nt	?	?	-3%	13µM*
CCCN(CCC)CCCNC(=O)c1cnn(-c2ccc(F)cc2)c1-n1cccc1	-7%	-23%	-4%	5%	-14%
CCCn1c(=O)c2sccc2n2c(CCCC(=O)Nc3ccccc3F)nnc12	3%	-14%	11%	2%	-11%
CCOc1cc2[nH]c(=O)n(Cc3ccc(C(=O)N4CCN(c5cccc(Cl)c5)CC4)cc3)c(=O)c2cc1OCC	0%	2%	-3%	6%	-3%
CCOc1ccc(NC(=O)c2ccccc2O)cc1	nt	nt	nt	7.1µM*	7.9µM*
COC(=O)NCC(c1cccnc1)N1CCN(c2ccc(F)cc2)CC1 (configuration not stated)	-7%	?	2%	?	25µM*
CCc1c(C)nc2nncn2c1Nc1ccc(C(C)C)cc1	-9%	?	-7%	-3%	-24%
CCOC(=O)c1c(C)oc2nc(C)nc(NCCc3ccc(Cl)cc3)c12	?	-35%	14%	0%	-3%
CCN(CC)C(=O)C1CCN(S(=O)(=O)c2ccc3c(c2)CCCN3C(C)=O)CC1	-1%	0%	?	-1%	10µM*
CCOc1ccc(-c2cnc(NCc3ccc(C(F)(F)F)cc3)n2C)cc1	18µM*	?	-12%	?	?
CC(=O)c1cccc(NC(=O)c2nc3ccccc3n(C)c2=O)c1	-8%	?	?	2.8µM*	2.5µM*
COc1ccc(OC)c(CCNC(=O)c2sc3nc4n(c(=O)c3c2C)CCCC4)c1	3%	-16%	2%	1%	?
O=C(Nc1cccc(C(F)(F)F)c1)c1cnn(-c2cccc(F)c2)c1C1CCNCC1	18µM*	-7%	-26%	0%	-3%
CCOc1cc(-n2nc(C)c(C#N)c2N)nc(SC)n1	nt	nt	nt	4%	13%
COc1ccc(Oc2nc3c(C)cccn3c(=O)c2/C=C(\C#N)c2nc3ccccc3[nH]2)cc1	13µM*	7%	-3%	2%	-21%
O=C(CCS(=O)(=O)c1nc(-c2cccs2)cc(C(F)(F)F)n1)Nc1cccc(O)c1	13µM*	?	?	9%	91%
Cn1cc(S(=O)(=O)c2ccccc2)c(=O)c2cc(F)c(N3CCOCC3)cc21	-5%	-5%	-4%	-11%	-19%
COCCNC(=O)CSc1nnc(NC(=O)Nc2ccc(C)cc2)s1	0%	4%	6%	13µM*	3%
c1ccc(-n2ncc3c(NC4CCCC4)ncnc32)cc1	0%	-10%	18%	16µM*	?
Cc1ccc(C(=O)Nc2ccccc2C(=O)O)cc1S(=O)(=O)N1CCCCCC1	6%	-30%	8%	5µM*	10µM*
COc1ccc(C2=CC(c3cc(Br)ccc3F)n3c(nc4ccccc43)N2)cc1 (configuration not stated)	-1%	?	-2%	13µM*	11µM*
Cn1c(CNc2nc(-c3ccccc3)cs2)nnc1SCC(=O)OC1CCCCC1	nt	nt	nt	-2%	-6%
COc1cc(Nc2nc(SCC(=O)c3ccc(Cl)c(Cl)c3)nc3ccccc23)cc(OC)c1	12µM*	?	-6%	-1%	21%
Cc1c(Cl)cccc1Nc1sc(C(=O)c2ccccc2)c(N)c1S(=O)(=O)c1ccccc1	0%	-19%	-5%	10%	0%
COc1ccc(NC(=O)Cn2c(=O)n(-c3ccccc3)c(=O)c3c4c(sc32)CCCC4)c(OC)c1	-4%	21%	17%	-8%	-27%
Cc1nnc(NC(=O)CSc2nc3c([nH]c4ccccc43)c(=O)n2-c2ccccc2)s1	0%	?	21%	0%	7%
Cc1ccc(NC(=O)N2CCN(c3ccc(Cl)c(Cl)c3)CC2)cc1	-20%	?	-30%	5%	?
CCc1ccc(-n2c(=O)c3c4c(sc3n(CC(=O)c3ccc(F)cc3)c2=O)CCC4)cc1	5.2µM*	?	-19%	3%	-25%
Cc1cccc(CCNC(=O)c2cc3c(s2)-c2c(C)cccc2OC3)c1	-3%	?	?	-6%	-23%
